{"source": "paper PMC6792352", "about": "“Limited Chemical Structural Diversity Found to Modulate Thyroid Hormone Receptor in the Tox21 Chemical Library” (Environmental Health Perspectives, 2019)", "note": "Counter-ions that a name gives are not always drawn.", "data": [{"tested_on": "thyroid hormone receptor (endogenous TRα and TRβ)", "design": "species or system GH3-TRE-Luc (rat pituitary); GH3-TRE-Luc luciferase reporter, antagonist mode against 1 nM T3, loss of signal, qHTS", "settings": "read-out: Average AC50 (uM) GH3-TRE-Antag, antagonist mode, 1 nM T3, no GH3 cytotoxicity hit", "units": {"AC50": "µM"}, "values": [{"smiles": "NNc1nnc(Cc2ccncc2)c2ccccc12", "note": "[Picodralazine]", "AC50": 3.28}, {"smiles": "CC1(C)C(C=C(Cl)Cl)[C@@H]1C(=O)O[C@@H](C#N)c1ccc(F)c(Oc2ccccc2)c1", "note": "(some centres unmarked) [Cyfluthrin]", "AC50": 39.9}, {"smiles": "CC(=O)CC/C=C(\\C)CC/C=C(\\C)CC/C=C(\\C)CCC=C(C)C", "note": "[Teprenone]", "AC50": 33.9}, {"smiles": "Fc1ccc([C@@]2(Cn3cncn3)O[C@@H]2c2ccccc2Cl)cc1", "note": "(racemic) [Epoxiconazole]", "AC50": 41.2}, {"smiles": "OCCN1CCNCC1", "note": "[1-Piperazineethanol]", "AC50": 74.1}, {"smiles": "Cc1cccc(Nc2ccccc2C(=O)O)c1C", "note": "[Mefenamic acid]", "AC50": 27.4}, {"smiles": "Cc1ccccc1C(=O)Nc1ccc(C(=O)N2CCCC(O)c3cc(Cl)ccc32)c(C)c1", "note": "(centres unmarked) [Tolvaptan]", "AC50": 21.9}, {"smiles": "Nc1c(Br)cc(Br)cc1CN[C@H]1CC[C@H](O)CC1", "note": "[Ambroxolhydrochloride]", "AC50": 24.9}, {"smiles": "O=c1[nH]c2ccc([S+]([O-])CCN3CCC(Cc4ccc(F)cc4)CC3)cc2o1", "note": "(centres unmarked) [Besonprodil]", "AC50": 75.9}, {"smiles": "C=C(C#N)C(=O)OCC", "note": "[Ethyl cyanoacrylate]", "AC50": "> 90"}, {"smiles": "CCCCOc1cc(C(=O)OCCN(CC)CC)ccc1N", "note": "[Benoxinate hydrochloride]", "AC50": 11.8}, {"smiles": "CC(C)Oc1cccc(NC(=O)c2ccccc2C(F)(F)F)c1", "note": "[Flutolanil]", "AC50": "> 90"}, {"smiles": "O=C(c1ccc(O)cc1)c1ccc(O)cc1O", "note": "[2,4,4'-Trihydroxybenzophenone]", "AC50": "> 90"}, {"smiles": "Nc1ccc(C(=O)Oc2ccccc2)c(O)c1", "note": "[Phenyl 4-aminosalicylate]", "AC50": 49.5}, {"smiles": "O=C1[C@H](CC[C@H](O)c2ccc(F)cc2)[C@@H](c2ccc(O)cc2)N1c1ccc(F)cc1", "note": "[Ezetimibe]", "AC50": 33.5}, {"smiles": "CCC(=O)Oc1ccc(/C(CC)=C(\\CC)c2ccc(OC(=O)CC)cc2)cc1", "note": "[Diethylstilbestrol dipropionate]", "AC50": 56.1}, {"smiles": "Nc1nc(N)c2nc(CNc3ccc(C(=O)N[C@@H](CCC(=O)O)C(=O)O)cc3)cnc2n1", "note": "[4-Aminofolic acid]", "AC50": 25.2}, {"smiles": "C[C@]12CC[C@H]3[C@@H](CC[C@@]45O[C@@H]4C(O)=C(C#N)C[C@]35C)[C@@H]1CC[C@@H]2O", "note": "[Trilostane]", "AC50": "> 50"}, {"smiles": "O=S1(=O)c2cccc3cccc(c23)N1CCCN1CCN(c2ccc(F)cc2)CC1", "note": "[Fananserin]", "AC50": "> 50"}, {"smiles": "NC(=O)N(O)[C@@H]1C=C[C@H](Oc2cccc(Oc3ccc(F)cc3)c2)C1", "note": "[CJ-013790]", "AC50": 81.3}, {"smiles": "O=C(CCC1CCN(Cc2ccccc2)CC1)c1ccc2c(c1)NCCCC2", "note": "[Zanapezil fumerate]", "AC50": 12.4}, {"smiles": "O=C(c1ccc(O)cc1)c1ccc(Cl)cc1", "note": "[4-Hydroxy-4'-chlorobenzophenone]", "AC50": 86.9}, {"smiles": "c1ccc(-c2cccc(-c3ccccc3)c2)cc1", "note": "[1,1':3',1''-Terphenyl]", "AC50": 50.3}, {"smiles": "CC1CC(OC(=O)C(O)c2ccccc2)CC(C)(C)C1", "note": "(centres unmarked) [Cyclandelate]", "AC50": 44.8}, {"smiles": "CCCCCCC(=O)O[C@H]1CC[C@H]2[C@@H]3CCc4cc(O)ccc4[C@H]3CC[C@]12C", "note": "[Estradiol enanthate]", "AC50": 18.9}, {"smiles": "C[C@@H]1C[C@H]2[C@@H]3CCC4=CC(=O)C=C[C@]4(C)[C@@]3(Cl)[C@@H](O)C[C@]2(C)[C@@]1(OC(=O)c1ccco1)C(=O)CCl", "note": "[Mometasone furoate]", "AC50": 16.9}]}, {"tested_on": "thyroid hormone receptor (endogenous TRα and TRβ)", "design": "species or system GH3-TRE-Luc (rat pituitary); GH3-TRE-Luc luciferase reporter, antagonist mode against 1 nM T3, loss of signal, qHTS", "settings": "read-out: Average AC50 (uM) GH3-TRE-Antag, antagonist mode, 1 nM T3, no GH3 cytotoxicity hit, Average AC50 (uM) GH3-TRE-Antag, 24 h", "units": {"AC50": "µM"}, "values": [{"smiles": "CC(C)c1c(C(=O)Nc2ccccc2)c(-c2ccccc2)c(-c2ccc(F)cc2)n1CC[C@@H](O)C[C@@H](O)CC(=O)O", "note": "[Atorvastatin calcium]", "AC50": 14.2}, {"smiles": "CCCCCC[n+]1ccccc1", "note": "[1-Hexylpyridinium bromide]", "AC50": 62.1}, {"smiles": "CC(C)n1c(/C=C/[C@H](O)C[C@H](O)CC(=O)O)c(-c2ccc(F)cc2)c2ccccc21", "note": "(racemic) [Fluvastatin]", "AC50": 45.3}]}]}
